According to PubChem BioAssay AID1159580 (chemical genetic matrix, 2015):
Among all 5,500 compounds or so, about 2,000 (36%) were called active. Inconclusive results (about 18%) are left out. Rule as the data show it: active = normalized growth mostly below about 0.91 (no sharp cut-off); inconclusive = no clear call, values can overlap the other calls; inactive = mostly above about 0.92. The list shows a part of the results.

Experiment: chemical genetic growth profiling, strain panel (AID 1159580);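 also: tested at 20 µM; growth read once vehicle control cultures reached saturation at 30 °C; 1 = growth at the plate median or of vehicle wells; lower values mean less growth of the strain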
Conditions: S. cerevisiae deletion strains, growth OD
[1] = locus YAL013W, strain DEP1, active compounds read low
[2] = locus YDR150W, strain NUM1, active compounds read low
[3] = locus YMR263W, strain SAP30, active compounds read low
[4] = locus YMR307W, strain GAS1, active compounds read low
[5] = locus YNL153C, strain GIM3, active compounds read low

Measured: normalized growth

O=C(CSc1nnc(-c2ccco2)n1-c1ccc2c(c1)OCCO2)c1cccc(F)c1
inactive: [1] 0.983 | locus YBR229C, strain ROT2, active compounds read low 1 | locus YCL061C, strain MRC1, active compounds read low 0.997 | locus YDL101C, strain DUN1, active compounds read low 0.987 | locus YDL134C, strain PPH21, active compounds read low 1 | [2] 1.01 | locus YEL061C, strain CIN8, active compounds read low 0.984 | locus YGR078C, strain PAC10, active compounds read low 0.988 | locus YGR229C, strain SMI1, active compounds read low 1 | locus YHR030C, strain SLT2, active compounds read low 0.961 | locus YHR087W, strain rtc3, active compounds read low 1 | locus YJL187C, strain SWE1, active compounds read low 1.01 | locus YJR043C, strain POL32, active compounds read low 0.997 | locus YJR075W, strain HOC1, active compounds read low 1.01 | locus YKL190W, strain CNB1, active compounds read low 1 | locus YLR039C, strain RIC1, active compounds read low 0.916 | locus YLR058C, strain SHM2 (second series), active compounds read low 1.01 | locus YLR085C, strain ARP6, active compounds read low 0.978 | locus YLR262C, strain YPT6, active compounds read low 0.954 | locus YML094W, strain GIM5, active compounds read low 0.983 | locus YMR219W, strain ESC1, active compounds read low 0.988 | [3] 0.909 | [4] 0.77 | [5] 0.988 | locus YNL298W, strain CLA4 (second series), active compounds read low 0.977 | locus YNL322C, strain KRE1, active compounds read low 0.989 | locus YNR030W, strain Alg12, active compounds read low 0.988 | locus YPL055C, strain LGE1, active compounds read low 0.968 | locus YPL241C, strain CIN2, active compounds read low 0.994 | locus YPR135W, strain CTF4, active compounds read low 0.854

Cn1cnc2c(NC3CCCC3)ncnc21
inactive: [1] 0.992 | locus YAL040C, strain CLN3, active compounds read low 0.993 | locus YCL061C, strain MRC1 (second series), active compounds read low 1 | [2] 0.999 | locus YDR363W, strain ESC2, active compounds read low 1 | locus YER002W, strain NOP16, active compounds read low 1.01 | [3] 1 | [4] 0.989 | locus YNL128W, strain TEP1, active compounds read low 1 | [5] 1.02 | locus YNL175C, strain NOP13, active compounds read low 1.04 | locus YNL197C, strain WHI3, active compounds read low 1 | locus YNL224C, strain SQS1, active compounds read low 0.997 | locus YOR083W, strain WHI5 (second series), active compounds read low 0.984
